# Experiments:
# Settings in all cases: concentration: 1 μM, replicates: in singlicate; n = 1
# MAST1 = system: MAST1
# MEK1 = system: T1, MEK1
# T1 construct: gene MAP2K1
# MEK2 = system: T2, MEK2
# T2 construct: gene MAP2K2
# MEK3 = system: T3, MEK3
# T3 construct: gene MAP2K3
# MEK4 = system: T4, MEK4
# T4 construct: gene MAP2K4
# MEK5 = system: T5, MEK5
# T5 construct: gene MAP2K5
# MEK6 = system: T6, MEK6
# T6 construct: gene MAP2K6
# MELK = system: MELK
# MERTK = system: MERTK
# MET = system: MET
# MINK = system: T7, MINK
# T7 construct: gene MINK1
# MKK7 = system: MKK7
# MKNK1 = system: MKNK1
# MKNK2 = system: MKNK2
# MLCK = system: T8, MLCK
# T8 construct: gene MYLK3
# MLK1 = system: T9, MLK1
# T9 construct: gene MAP3K9
# MLK2 = system: MLK2
# MLK3 = system: MLK3
# MRCKA = system: MRCKA
# MRCKB = system: T10, MRCKB
# T10 construct: gene CDC42BPB
# 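Note: KINOMEscan kinase panel screen.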
Compound,%Inh (MAST1) [%],%Inh (MEK1) [%],%Inh (MEK2) [%],%Inh (MEK3) [%],%Inh (MEK4) [%],%Inh (MEK5) [%],%Inh (MEK6) [%],%Inh (MELK) [%],%Inh (MERTK) [%],%Inh (MET) [%],%Inh (MINK) [%],%Inh (MKK7) [%],%Inh (MKNK1) [%],%Inh (MKNK2) [%],%Inh (MLCK) [%],%Inh (MLK1) [%],%Inh (MLK2) [%],%Inh (MLK3) [%],%Inh (MRCKA) [%],%Inh (MRCKB) [%]
Nc1ncnc2occ(-c3ccc4c(c3)CCN4C(=O)Cc3cc(F)ccc3F)c12 [GSK2645446],0,0,0,0,2,92.3,0,3,34,0,0,0,0,0,0,0,10,6,22,0
COc1ccc(CSc2nnc(-c3ccc4c(c3)CCO4)o2)cc1,7,0,0,0,0,1,0,0,0,0,0,0,0,0,0,0,15,0,0,0
Cc1cccc2c(-c3ccncn3)c(-c3ccc(F)cc3)nn12 [GW515532],7,0,0,0,19,10,0,0,15,0,0,0,0,3,0,0,28,4,0,0
Cc1ccccc1-c1cc(-c2c[nH]nc2-c2ccccn2)ccn1 [GW680061],6,0,0,0,4,5,0,0,16,0,31,0,9,0,0,0,2,0,0,0
Cn1cncc1C(=O)NC1CCN(c2ccnc(Nc3ccc(F)cc3)n2)C1 (stereo not shown) [GSK1379717],0,0,0,11,28,3,0,0,5,0,0,10,0,5,0,0,0,0,2,0
CNc1nc(-c2ccc3c(N)n[nH]c3c2)cc(N2C[C@@H](C(=O)Nc3ccccc3)CC[C@H]2C)n1 [GSK2298859],0,0,0,0,7,7,0,58,35,0,0,0,0,0,0,0,0,28,10,0
COC(=O)C(Cc1ccccc1)NC(=O)NC1CCN(c2ccnc(Nc3ccc(F)cc3)n2)C1 (stereo not shown) [GSK1379714],42,35,0,31,0,54,4,40,0,0,2,0,0,0,5,0,0,15,22,0
CC[C@@H]1CO[C@H](C(=O)Nc2ccccc2)CN1c1cc(-c2ccc3c(N)n[nH]c3c2)nc(NC)n1 [GSK2376236],0,5,13,0,0,0,0,56,3,0,0,0,6,0,0,0,0,14,14,0
Nc1cccc(-c2ccc3c(N)n[nH]c3c2)n1 [GSK2192730],0,3,22,3,1,31,18,0,0,0,50,0,13,61,76,0,0,0,0,0
COC(=O)c1cccc(NC(=O)NC2CCN(c3ccnc(Nc4ccc(F)cc4)n3)C2)c1 (stereo not shown) [GSK1379725],0,0,0,0,36,12,0,0,2,0,0,0,0,1,0,0,0,0,4,0
COc1cccc(C2=C(Nc3cc(Cl)c(O)c(Cl)c3)C(=O)NC2=O)c1 [SB-390767],1,0,0,0,0,17,0,17,0,0,0,26,6,26,0,0,4,0,0,3

# Reference: PMC5540273 (PLoS ONE, 2017)
